From PubChem BioAssay (NCI)
Compounds without any hit were thinned out: in the full panel of roughly 79,000, 15% have a hit. The source made the active and inactive calls. Rule as the data show it: active = growth inhibition above about 70%; inactive = the rest.

Columns and labels:
[1] = NCI Yeast Anticancer Drug Screen. Data for the rad50 strain (AID 155);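 also: 0% = growth of vehicle-only cultures of the same strain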; details: S. cerevisiae rad50 strain growth inhibition; at 50.0 µM; active compounds read high
Outline: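 Cells are treated with compound, grown, and their growth is then scored against vehicle-only cultures of the same repair-deficient yeast strain.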

[2] = NCI Yeast Anticancer Drug Screen. Data for the mec2-1 strain (AID 157); details: S. cerevisiae mec2-1 strain, at 50.0 µM, active compounds read high
Outline: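 Strain: mec2-1 (DNA repair/cell cycle alteration). Compound exposure, then growth measured; inhibition expressed relative to vehicle.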

[3] = NCI Yeast Anticancer Drug Screen. Data for the sgs1 mgt1 strain (AID 161);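 also: 0% = growth of cultures given vehicle only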; details: S. cerevisiae sgs1 mgt1 strain, at 50.0 µM, active compounds read high
Outline: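 Inhibition of yeast growth, normalised to vehicle-treated controls, is reported for a strain bearing genetic alterations in DNA damage repair.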

[4] = NCI Yeast Anticancer Drug Screen. Data for the cln2 rad14 strain (AID 165);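 also: 0% = growth equal to vehicle treated cultures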; details: S. cerevisiae cln2 rad14 strain, at 50.0 µM, active compounds read high
Outline: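 Compounds are applied to the cln2 rad14 yeast strain, and growth is then compared with that of vehicle-treated cultures to give inhibition.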

[5] = NCI Yeast Anticancer Drug Screen. Data for the bub3 strain (AID 167); details: S. cerevisiae bub3 mutant strain, at 50.0 µM, active compounds read high
Outline: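 Part of a panel of yeast mutants defective in DNA damage repair or cell cycle regulation. Each strain is grown with compound, and inhibition is calculated relative to solvent-treated cultures.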

[6] = NCI Yeast Anticancer Drug Screen. Data for the mlh1 rad18 strain (AID 175); details: S. cerevisiae mlh1 rad18 strain growth inhibition; at 50.0 µM; active compounds read high
Outline: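 Read-out is yeast growth inhibition, calculated against vehicle-only controls. The compound was applied to a strain engineered with DNA damage repair alterations.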

| Structure (SMILES) | growth inhibition [1] | growth inhibition [2] | growth inhibition [3] | growth inhibition [4] | growth inhibition [5] | growth inhibition [6] |
| --- | --- | --- | --- | --- | --- | --- |
| Nc1nc(NCCCc2ccccc2)c(N)c(=O)[nH]1 | 5.1% (inactive) | 16.9% (inactive) | 6.55% (inactive) | -3.1% (inactive) | 31.6% (inactive) | 7.6% (inactive) |
| CC(=NNC(=S)Nc1ccc(C)cc1)c1cccc(C(C)=NNC(=S)Nc2ccc(C)cc2)n1 | 35.5% (inactive) | 14.1% (inactive) | 36.8% (inactive) | 17.4% (inactive) | 12.4% (inactive) | 23.8% (inactive) |
| C/C(=C\c1ccccc1)C(O)C(=O)c1nc2ccc(Cl)cc2[nH]c1=O (configuration not stated) | 10.3% (inactive) | -15.4% (inactive) | 6.15% (inactive) | 26% (inactive) | -14.2% (inactive) | 6.55% (inactive) |
| CC1(CO)CCCC2(C)C3=CC(=O)CCC3CCC12 (configuration not stated) | -6.7% (inactive) | -1.9% (inactive) | -12.8% (inactive) | -0.35% (inactive) | -8.95% (inactive) | -3.15% (inactive) |
| CC(C)C(C)NC(=O)C(C)(C)C(C)(C)C (configuration not stated) | -4.85% (inactive) | -6.35% (inactive) | 10.6% (inactive) | -11.2% (inactive) | -0.7% (inactive) | -5.55% (inactive) |
| OCC(F)(F)C(F)(F)C(F)(F)C(F)(F)C(F)(F)C(F)(F)C(F)(F)C(F)F | 23.9% (inactive) | -11.2% (inactive) | -30.8% (inactive) | -11.5% (inactive) | 5.15% (inactive) | 8.6% (inactive) |
| COC(=O)/C(C#N)=C\n1c(=S)[nH]c2ccccc21 | -14.2% (inactive) | 2.55% (inactive) | -16.4% (inactive) | 17.4% (inactive) | -4.9% (inactive) | -8.35% (inactive) |
| Clc1ccc(C2=NON(c3ncccn3)C3N=CC=CN23)cc1 (configuration not stated) | 9.7% (inactive) | -20.8% (inactive) | 0.55% (inactive) | -6.75% (inactive) | 0.05% (inactive) | 19% (inactive) |
| COC1OC(CO)C(O)C1O (configuration not stated) | -25% (inactive) | -18.8% (inactive) | 2.55% (inactive) | -44.4% (inactive) | -4.85% (inactive) | -9.25% (inactive) |
| C=CC1OCC2(CO1)COC(C=C)OC2 (configuration not stated) | 12.4% (inactive) | -11.7% (inactive) | 2.4% (inactive) | -7.55% (inactive) | -12.4% (inactive) | 2.75% (inactive) |
| Nc1cccc2c(=O)[nH][nH]c(=O)c12 | 16.6% (inactive) | -3.1% (inactive) | 23.9% (inactive) | 9.95% (inactive) | 14.8% (inactive) | 22.1% (inactive) |
| CCCCCCCCCCCCOc1ccc(F)cc1C | 6% (inactive) | -1.15% (inactive) | 0.45% (inactive) | 4.6% (inactive) | 10.7% (inactive) | 13.4% (inactive) |
| CCn1c(=O)c2[nH]c(Cl)nc2n(CC(C)Cl)c1=O (configuration not stated) | 19.1% (inactive) | -5% (inactive) | 6.15% (inactive) | 17.8% (inactive) | 5.35% (inactive) | 19.1% (inactive) |
| O=C(CC(=O)c1ccccc1)Cc1ccccc1.O=C(CC(=O)c1ccccc1)Cc1ccccc1.[Cu] | 60% (inactive) | 22.6% (inactive) | 55.6% (inactive) | 12.7% (inactive) | 12.2% (inactive) | 41.2% (inactive) |
| CCCCCCCOc1ccc(C2=C(c3ccccc3)C(=O)C(c3ccccc3)=C2c2ccccc2)cc1 | 22.4% (inactive) | 3.3% (inactive) | 8.3% (inactive) | 15.9% (inactive) | 3.95% (inactive) | 2.4% (inactive) |
| CCOc1cc2c(cnc3c4cc(OC)c(OC)cc4ccc23)cc1OC | -8.6% (inactive) | -15.2% (inactive) | -13.5% (inactive) | -6.25% (inactive) | -17.9% (inactive) | -16.6% (inactive) |
| N#CCCC1(c2ccccc2)CCC/C(=C/c2ccccc2)C1=O (configuration not stated) | 11.8% (inactive) | 14.1% (inactive) | 1.7% (inactive) | 7.1% (inactive) | 17.4% (inactive) | 3% (inactive) |
| C=CCSc1nc2ccc(N=Cc3ccc([N+](=O)[O-])cc3)cc2s1 | 2.05% (inactive) | -12.5% (inactive) | -8.7% (inactive) | -14.6% (inactive) | 5.95% (inactive) | -21.2% (inactive) |
| CCC(C)OC(=O)C1C(=O)CC(c2ccccc2)C1c1ccccc1 (configuration not stated) | -2.2% (inactive) | -8.4% (inactive) | -4.8% (inactive) | -1.45% (inactive) | 3.4% (inactive) | -6.35% (inactive) |

| Structure (SMILES) | growth inhibition [1] | growth inhibition [2] | growth inhibition [3] | growth inhibition [4] | growth inhibition [5] | growth inhibition [6] |
| --- | --- | --- | --- | --- | --- | --- |
| O=C(Nc1ccccc1C(=O)N/N=C/c1ccccc1O)c1ccccc1Cl | 73.3% (active) | 91% (active) | 91.4% (active) | 84.8% (active) | 68.3% (inactive) | 90.8% (active) |
| NNC(=O)c1ccccc1Cl | -11.2% (inactive) | -21.1% (inactive) | -11.9% (inactive) | 0.4% (inactive) | -3.8% (inactive) | -25.9% (inactive) |
| O=C1c2c(ccc3c2CCC3)CC12Cc1cc3c(cc1C2)CCC3 | -33.8% (inactive) | -32.5% (inactive) | -22.9% (inactive) | 10.9% (inactive) | -0.5% (inactive) | -15.2% (inactive) |
| CCCCNc1nnc(N)s1 | 4.65% (inactive) | -24.2% (inactive) | -10.3% (inactive) | -34.5% (inactive) | -2.2% (inactive) | -27.9% (inactive) |
| O=C(Nc1cccc2c1C(=O)c1c(NC(=O)c3ccccc3)ccc(Nc3cccc4c3C(=O)c3ccccc3C4=O)c1C2=O)c1ccccc1 | 8.05% (inactive) | -2.65% (inactive) | 0.9% (inactive) | 10% (inactive) | 9.05% (inactive) | 3.45% (inactive) |
| CCCCCCCCCCCCCCCC1CCCC2CCCCC12 (configuration not stated) | -9.05% (inactive) | 9.25% (inactive) | 9.5% (inactive) | -5.85% (inactive) | 12.6% (inactive) | -26.4% (inactive) |
| O=C(NNC(=O)c1ccc2ccccc2c1)c1ccc(F)cc1 | 4.05% (inactive) | 0.9% (inactive) | 3.8% (inactive) | 3.05% (inactive) | 10.2% (inactive) | 10.2% (inactive) |
| CC(=O)Nc1cc(OC(C)=O)c(OC(C)=O)c2ccccc12 | -7.45% (inactive) | -6.9% (inactive) | -0.6% (inactive) | -1.55% (inactive) | -33.1% (inactive) | 1.1% (inactive) |
| O=C(OC1CCCC1)C1(O)CCCCC1 | 18.2% (inactive) | 12.7% (inactive) | 3.8% (inactive) | 10.5% (inactive) | -2.15% (inactive) | -16.2% (inactive) |
| C/C(=N/NC(N)=O)c1c(C)c(Cl)cc(Cl)c1OCCCC(C)C | -8.1% (inactive) | -3.05% (inactive) | 0.45% (inactive) | -6.1% (inactive) | 22.9% (inactive) | -10.6% (inactive) |
| [N-]=[N+]=NC1(Cc2ccccc2)C(=O)c2cccc3c2N(CCC3)C1=O (configuration not stated) | 4.25% (inactive) | 8.55% (inactive) | -0.65% (inactive) | 16.2% (inactive) | 25.7% (inactive) | -11.2% (inactive) |
| C=CC(=O)OCc1ccc(OC)cc1 | 30.1% (inactive) | 32.2% (inactive) | 28.9% (inactive) | 14.2% (inactive) | 5.95% (inactive) | 29.5% (inactive) |
| NC(N)=NC(Cc1ccccc1)C(=O)O (configuration not stated) | -8.15% (inactive) | -10% (inactive) | 1.3% (inactive) | -26.6% (inactive) | -12.4% (inactive) | 0% (inactive) |
| CCOC(=O)CCC(C)(C#N)c1ccccc1 (configuration not stated) | -2.35% (inactive) | 0.65% (inactive) | 2.5% (inactive) | -9.1% (inactive) | 5.75% (inactive) | -0.05% (inactive) |
| CC12CCC(C(S(=O)(=O)O)C1=O)C2(C)C (configuration not stated) (tested in a mixture with another compound) | -1.2% (inactive) | -15.1% (inactive) | -6.7% (inactive) | -5.7% (inactive) | -0.6% (inactive) | 0.55% (inactive) |
| CCOC(=O)C(=CNC(=S)Nc1cc(C)ccc1C)C(=O)OCC | -12.8% (inactive) | -38.5% (inactive) | -14.1% (inactive) | -19.1% (inactive) | -16.7% (inactive) | -1.85% (inactive) |
| CS(=O)(=O)OCC(=O)NCCCCNC(=O)COS(C)(=O)=O | -12.4% (inactive) | 2.7% (inactive) | 4.55% (inactive) | -29.5% (inactive) | 7.45% (inactive) | 10.3% (inactive) |
| CC(=O)C1CCN(Cc2ccccc2)C1 (configuration not stated) | 3.75% (inactive) | 6.9% (inactive) | 7.15% (inactive) | -1.05% (inactive) | -12.7% (inactive) | -21.6% (inactive) |
